The values below come from PubChem BioAssay (NCI).

Each structure is given as a SMILES string. The panel holds about 83,000 compounds, 20% with a hit somewhere; the sample as a whole holds those more often.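 Values shown are percent growth following 48 h exposure of cells in 96-well plates to a single concentration of compound; below 10 was considered active.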 Unmarked numbers belong to inactive results. Active and inactive are the calls of the source.

Test systems include DU-145 prostate; K-562 leukemia; MALME-3M melanoma; MDA-MB-231 breast; RXF 393 renal; SF-268 CNS; SF-295 CNS; SF-539 CNS; UACC-257 melanoma; M14 melanoma; HCT-15 colon; HT29 colon; SNB-75 CNS; SNB-19 CNS; U251 CNS; PC-3 prostate; UACC-62 melanoma; LOX IMVI melanoma; SK-MEL-28 melanoma; SK-MEL-5 melanoma.
Assay in all cases: NCI-60 one-dose screen, 48 h (100 = growth as untreated, 0 = no growth, -100 = all killed)
Holding throughout (details): 10 µM unless noted

`Cc1cc(=O)oc2cc(OC(=O)CN3CCN(C)CC3)ccc12`: the growth with DU-145 prostate is 109%; with K-562 leukemia, 93.7%; in the assay on MALME-3M melanoma, 112%; in the assay on MDA-MB-231 breast, 101%; in the assay with RXF 393 renal, 101%; with SF-268 CNS, 97.5%. The growth in the assay with SF-295 CNS is 101%; with SF-539 CNS, 98.4%; in the assay with UACC-257 melanoma, 109%; in the assay with M14 melanoma it was 97.9%; in the assay on HCT-15 colon, 98.9%; in the assay with HT29 colon it was 104%. The growth with SNB-75 CNS was 74.5%; in the assay on SNB-19 CNS it was 95.6%; with U251 CNS it was 105%; in the assay with PC-3 prostate it was 95.2%; with UACC-62 melanoma, 95.5%; in the assay with LOX IMVI melanoma, 97.9%. The growth with SK-MEL-28 melanoma is 104%.

In the case of `NCCOc1ncccc1/C=C1\C2C=CC=CC2C2C=CC(F)=CC12` (stereo unspecified), the growth in the assay on DU-145 prostate was 6.22% (active); with K-562 leukemia, 8.35% (active); in the assay on MALME-3M melanoma, 39.2%; in the assay on MDA-MB-231 breast it was 37.4%; in the assay on RXF 393 renal, 39.9%; in the assay on SF-268 CNS, 32.3%. For the same compound, the growth was -2.83% (active) with SF-295 CNS; 11.1% with SF-539 CNS; 71.7% in the assay with UACC-257 melanoma; 18.8% in the assay with M14 melanoma; 7.3% (active) with HCT-15 colon; 14.4% with HT29 colon. For the same compound, the growth was 40.3% in the assay on SNB-75 CNS; 16% with SNB-19 CNS; 10.8% with U251 CNS; 33.9% in the assay on PC-3 prostate; 21.7% in the assay with SK-MEL-5 melanoma; 31.5% in the assay on UACC-62 melanoma. Moreover, the growth in the assay on SK-MEL-28 melanoma was 64.3%.

As to `NCCNc1nc2ccccc2c2c(=O)c3cccc(F)c3sc12`, the growth with DU-145 prostate is 37%; with K-562 leukemia, 17.2%; in the assay with MALME-3M melanoma it was 88.4%; in the assay with MDA-MB-231 breast it was 44.7%; with RXF 393 renal, 83.3%; in the assay on SF-268 CNS, 61.6%. The growth in the assay with SF-295 CNS is 91.7%; with SF-539 CNS it was 59.2%; in the assay with UACC-257 melanoma, 101%; in the assay on M14 melanoma it was 83.3%; in the assay on HCT-15 colon it was 36.5%; in the assay on HT29 colon it was 16.4%. Also, the growth in the assay on SNB-75 CNS was 88%; in the assay on SNB-19 CNS, 56.8%; in the assay with U251 CNS, 43.9%; in the assay with PC-3 prostate, 62.9%; in the assay on UACC-62 melanoma, 95.9%; in the assay on LOX IMVI melanoma, 46.6%. The growth with SK-MEL-28 melanoma was 106%.

As for `Cc1nn(-c2ccccc2)c2c1N=c1s/c(=C\c3ccc(C(F)(F)F)cc3)c(=O)n1CN2`, the growth in the assay on DU-145 prostate is 117%; with K-562 leukemia, 93.1%; with MALME-3M melanoma it was 83.1%; in the assay with MDA-MB-231 breast, 56.2%; with RXF 393 renal, 49.7%; in the assay on SF-268 CNS, 101%. Also, the growth was 84% with SF-295 CNS; 67.8% with SF-539 CNS; -1.84% (active) with UACC-257 melanoma; 69.4% with M14 melanoma; 70.1% with HCT-15 colon; 77.6% in the assay on HT29 colon. In addition, the growth with SNB-75 CNS was 78%; in the assay on SNB-19 CNS, 84.4%; with U251 CNS, 73.6%; with PC-3 prostate, 37.2%; with SK-MEL-5 melanoma it was 31.1%; in the assay with UACC-62 melanoma it was 59.2%. Also, in the assay on SK-MEL-28 melanoma, the growth was 87.2%.

Turning to `COc1cc(C2CC(c3ccc(SC)cc3)=NN2C(C)=O)cc(OC)c1OC` (stereo unspecified), the growth in the assay on DU-145 prostate is 91%; with K-562 leukemia it was 31.1%; in the assay on MALME-3M melanoma, 59.6%; in the assay on MDA-MB-231 breast it was 85.3%; in the assay with RXF 393 renal, 77.7%; in the assay with SF-268 CNS it was 77.2%. Further, the growth in the assay on SF-295 CNS is 44.1%; in the assay with SF-539 CNS, 78.1%; with UACC-257 melanoma it was 79.4%; in the assay on M14 melanoma, 44.3%; in the assay on HCT-15 colon it was 47.5%; with HT29 colon, 21.9%. In addition, the growth with SNB-75 CNS is 11.9%; with SNB-19 CNS, 74.3%; in the assay on U251 CNS, 62.7%; with PC-3 prostate, 58.3%; in the assay on UACC-62 melanoma it was 57.9%; with LOX IMVI melanoma, 62.3%.

With `O=C(COc1ccc(/C=C2\Cc3ccc(Cl)cc3C2=O)cc1)Nc1nc2ccccc2s1`, the growth with DU-145 prostate is 115%; in the assay on K-562 leukemia, 86.4%; in the assay with MALME-3M melanoma, 132%; in the assay with MDA-MB-231 breast it was 96%; in the assay on RXF 393 renal, 88.4%; with SF-268 CNS, 112%. In addition, the growth in the assay on SF-295 CNS is 108%; with SF-539 CNS it was 98.9%; in the assay on UACC-257 melanoma, 105%; in the assay on M14 melanoma, 103%; in the assay on HCT-15 colon, 106%; in the assay with HT29 colon it was 116%. The growth in the assay with SNB-75 CNS is 88%; with SNB-19 CNS, 98%; in the assay on U251 CNS, 97.8%; with PC-3 prostate, 92%; in the assay on SK-MEL-5 melanoma, 105%; in the assay with UACC-62 melanoma, 98.2%. Moreover, in the assay on SK-MEL-28 melanoma, the growth is 108%.

For `Cc1nc2cnc(N)c(C#Cc3cncc(C(=O)Nc4ccc(CN5CCN(C)CC5)c(C(F)(F)F)c4)c3)c2nc1C`, the growth in the assay with DU-145 prostate is 8.22% (active); in the assay on K-562 leukemia, 7.33% (active); with MALME-3M melanoma, -40.5% (active); with MDA-MB-231 breast, -12.3% (active); with RXF 393 renal, -68.3% (active); in the assay with SF-268 CNS, 8% (active). Also, the growth with SF-295 CNS was 36%; with SF-539 CNS it was -23.3% (active); in the assay with UACC-257 melanoma it was -25.8% (active); with M14 melanoma it was -55.6% (active); in the assay on HCT-15 colon it was 2.84% (active); with HT29 colon, 7.18% (active). The growth in the assay with SNB-75 CNS is -5.44% (active); in the assay on SNB-19 CNS, 48.2%; in the assay with U251 CNS, 42.1%; with PC-3 prostate, 29%; in the assay on UACC-62 melanoma, -19.7% (active); in the assay on LOX IMVI melanoma it was -88.8% (active). Also, the growth with SK-MEL-28 melanoma is -26.8% (active).

In the case of `Cc1ccc2nc(NC(=O)CSc3nc(Cl)c(C#N)c(-c4ccccc4)n3)sc2c1`, the growth in the assay on DU-145 prostate is 113%; with K-562 leukemia, 99.7%; with MALME-3M melanoma, 104%; in the assay on MDA-MB-231 breast, 111%; in the assay with RXF 393 renal, 114%; with SF-268 CNS, 111%. For the same compound, the growth in the assay with SF-295 CNS was 101%; in the assay with SF-539 CNS, 102%; in the assay with UACC-257 melanoma, 101%; in the assay on M14 melanoma, 97.9%; in the assay with HCT-15 colon, 99.8%; in the assay with HT29 colon, 102%. Further, the growth was 95.9% in the assay on SNB-75 CNS; 96% with SNB-19 CNS; 99.1% in the assay on U251 CNS; 89.5% in the assay with PC-3 prostate; 102% with SK-MEL-5 melanoma; 88.3% with UACC-62 melanoma. The growth in the assay with SK-MEL-28 melanoma is 103%.
